The text below walks through data of PubChem BioAssay.

The nature of the experiment: compound effects on lung adenocarcinoma cell viability – A549, calcein-AM fluorescence, 48 h, basal, profiling panel (AID 1162). Also: test concentration not given here. To be noted: higher = more signal.
Turning to `COC(=O)C(CC#Cc1ccc2c(c1)[C@]1(C(=O)N2)[C@H](C(=O)NC[C@H](O)c2ccccc2)[C@H]2C(=O)O[C@H](c3ccccc3)[C@H](c3ccccc3)N2[C@@H]1c1ccccc1OCCO)C(=O)OC`, the z-score is -0.101.

As to `CN(C)CCCNC(=O)[C@@]1(Cc2ccccc2I)c2ccccc2C(=O)N(C2CCCCC2)[C@H]1c1ccc(CO)cc1`, the z-score was -4.29.

For the compound `CN1C(=O)C2C=CC(C(O)c3ccc(-c4ccccc4)s3)N(NC(=O)OC(C)(C)C)C2C1=O` (centres undefined), the z-score was -0.823.

As for `CCCNC(=O)[C@@]1(Sc2ccc(C)cc2)CC(=O)N(Cc2ccccc2Cl)[C@@H]1c1ccc(CO)cc1I`, the z-score is 1.43.

As to `CN(C)c1ccc(C(O)C2C=CC3C(=O)N(Cc4ccccc4)C(=O)C3N2n2cnnc2)cc1` (centres undefined), the z-score is 0.566.

Turning to `C[C@@H]1ON(c2ccccc2)[C@H](c2ccccc2)[C@H]1C(=O)O`, the z-score is -0.0985.

Take `O=C1[C@H]2C=C(I)[C@H](C[C@@H]2c2ccccc2)[C@@]12CO2`: the z-score was -1.3.

`C=CCC(OC(C)=O)[C@@H]1[C@@H](N(Cc2ccc(-c3cccc(C(F)(F)F)c3)o2)C(=O)c2ccc(-c3ccccc3)cc2)c2cc(OCCCO)ccc2N1C(=O)c1ccc2ccccc2c1` (some centres undefined): the z-score was 0.965.

As to `O=C(NCc1ccc(F)cc1)[C@H]1C[C@H]2C(=O)N3CCC[C@H]3C(=O)N2[C@H]1c1ccc(O)cc1`, the z-score is -0.965.

Turning to `N#Cc1ccc(NN2C(C(O)C3CC=CCC3)C=CC3C(=O)N(c4ccccc4)C(=O)C32)cc1` (centres undefined), the z-score was -0.726.

`CCCNC(=O)[C@@]1(c2ccc([N+](=O)[O-])cc2)CC(=O)N(C(C)C)[C@@H]1c1ccc(CO)cc1`: the z-score is 0.186.

In the case of `CC(C)N1C(=O)C[C@@](C(=O)NCCN2CCOCC2)(c2ccc([N+](=O)[O-])cc2)[C@H]1c1ccc(CO)cc1`, the z-score was -0.827.

For the compound `C[N+](C)(C)CCCC[C@@H]1NC(=O)[C@H]2C[C@@H](C(=O)NCCCCCNC(=O)CS)[C@@H](c3cccc(OCCO)c3)N2C1=O`, the z-score was 0.316.

Consider `[N-]=[N+]=Nc1ccccc1[C@@H]1OC(c2ccc(OCCCO)cc2)=N[C@]1(Cc1ccccc1)C(=O)NCCN1CCOCC1`, for which the z-score was -0.975.

As for `CCOC(=O)C[C@H]1[C@H](OC(=O)c2ccccc2-c2ccccc2)[C@@H](NC(=O)C2CCCCC2)c2cc(OCCCO)ccc2N1C(=O)c1ccc2ccccc2n1`, the z-score is 0.448.

Turning to `NC(=O)N1C(=O)C2C(C1=O)C1C=C(CCCO)C2C(c2ccc(CN3CCCC3)cc2)N1Cc1sc2ccccc2c1Cl` (centres undefined), the z-score is -0.142.

On to `CC(C)(C)N1CC=CC23O[C@@H]4/C=C\CCCOC(=O)C4[C@H]2C(=O)N(CCCO)[C@@H]3C1=O` (some centres undefined), for which the z-score was -0.377.

As for `CC(C)N1C(=O)c2ccccc2[C@](C)(C(=O)NCC(F)(F)F)[C@@H]1c1ccc(CO)cc1`, the z-score is 0.508.

For `COc1ccc(C#Cc2ccc3c(c2)[C@]2(C(=O)N3)[C@H](C(=O)O)[C@H]3C(=O)O[C@H](c4ccccc4)[C@H](c4ccccc4)N3[C@@H]2c2ccccc2OCCO)cc1`, the z-score was -1.23.

Regarding `CCCCCC1=C2CNC(Cc3ccccc3)(C(=O)OC)C=C2C(C)C1=O` (centres undefined), the z-score is -1.33.

With `CCCCCCc1nc(-c2ccc(-c3ccc(Cl)c(Cl)c3)o2)cc2c1[Si](C(C)C)(C(C)C)OC2`, the z-score is -0.567.

Regarding `COC(=O)[C@H](Cc1ccccc1)N1CC2=CCCC=C[C@@H]2[C@H]1[C@H](O)Cc1ccccc1`, the z-score was -0.183.

With `COC(=O)[C@@]1(Cc2ccc(F)cc2)[C@H]2c3cc(C(=O)N4CCCC4)n(CCc4ccccn4)c3C[C@H]2CN1C(=O)c1ccccc1`, the z-score is 0.19.

As to `O=C1N(CCS(=O)(=O)c2ccccc2)c2ccccc2C[C@]12N=C(c1ccc(OCCCO)cc1)O[C@@H]2c1ccccc1`, the z-score is -0.982.

Take `C=CCN1C(=O)[C@]2(O[C@H](CCn3cc([C@H](O)c4ccccc4)nn3)[C@@H]([Si](C)(C)c3ccc(OC)cc3)[C@@H]2C)c2cc(NC(=O)c3ccc(OC)cc3)ccc21`: the z-score was 0.268.

As for `C=C(COC)C(=O)CC[C@@H](OC(C)=O)c1ccccc1OCCO`, the z-score was 0.177.

Turning to `COC(=O)[C@@]1(Cc2ccc(F)cc2)[C@H]2c3cc(C(=O)N4CCCC4)n(Cc4ccccn4)c3C[C@H]2CN1C(=O)c1ccccc1`, the z-score was -0.94.

As for `C=CCOC(=O)[C@@H]1[C@H]2C(=O)O[C@H](c3ccccc3)[C@H](c3ccccc3)N2[C@H](c2ccc(OCCOC(=O)[C@H]3C[C@H]4C(=O)NCC(=O)N4[C@H]3c3cccc(OCCO)c3)cc2)[C@@]12C(=O)Nc1ccc(I)cc12`, the z-score is -0.175.

Turning to `COC(=O)C[C@H]1O[C@@]2(C[C@@H]1[Si](C)(C)C)C(=O)N(C)c1ccccc12`, the z-score is 0.904.
